In PubChem BioAssay one finds z-score and composite z-score data, which are given here for eight molecules.

Test [1] in a line: optical density shifts of acrAB sulA E. coli – strain DRC41, OD650, 48 h, E. coli filamentation inducer project, primary screen (AID 1152).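 Further: E. coli MC1000 strain DRC41 lacking acrAB efflux pump and sulA.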 As to conditions: higher = more signal, called active from +8 up or from −8 down.
Test [2] in a line: probe aLefty1 binding on compound microarray – biochemical, small-molecule microarray, 635/667 nm fluorescence, primary screen (AID 1153).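 Further: score merges spot fluorescence with signal-to-noise ratio from the scanned slide images.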 Conditions: higher = more signal.
Test [3] can be described thus: plasmodial surface anion channel blockers, osmotic lysis – cell-based, P. falciparum Indochina, OD700, 1 h, primary screen (AID 1154). Conditions: P. falciparum Indochina infected RBC osmotic lysis, higher = more signal, called active from +8 up or from −8 down.
The nature of test [4]: plasmodial surface anion channel blockers, osmotic lysis – cell-based, P. falciparum Indochina, OD700, 2 h, primary screen (AID 1155).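 Further: lysis reports solute entry through the parasite surface anion channel PSAC.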 As to conditions: P. falciparum Indochina infected erythrocytes, higher = more signal, called active from +8 up or from −8 down.
A short description of test [5]: changes in parasitized red cell lysis, either direction – P. falciparum Indochina, OD700, 3 h, PSAC antagonist project, primary screen (AID 1156). As to conditions: P. falciparum-infected erythrocytes, osmotic lysis, higher = more signal, called active from +8 up or from −8 down.
A short description of test [6]: plasmodial surface anion channel blockers, osmotic lysis – cell-based, P. falciparum Indochina, OD700, 18 h, primary screen (AID 1157). Conditions: P. falciparum Indochina infected erythrocytes, osmotic lysis OD700, 18 h; higher = more signal, called active from +8 up or from −8 down.
Test [7] in a line: S6 kinase pathway phospho-S6 level changes – cell-based, A549, cytoblot, luminescence, serum-stimulated, primary screen (AID 1158).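 Further: serum-stimulated A549 lung adenocarcinoma cells; signal is phosphorylated S6 detected by cytoblot immunostaining with HRP secondary.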 Conditions: 5 h, higher = more signal.
Test [8] concerns the target NADPH oxidase 2 (Homo sapiens) (UniProt P04839). The test is described as follows: compounds shifting NOX2 Amplex Red fluorescence – cell-based, HEK293-NOX2, PMA-stimulated, NOX inhibitor project, primary screen (AID 1159). Further: test concentration not given here. As to conditions: 45 min, higher = more signal, called active from +8 up or from −8 down.
For test [9], the target named is NADPH oxidase 4 (Homo sapiens) (UniProt Q9NPH5). Nature of the test: compounds shifting NOX4 Amplex Red fluorescence – cell-based, HEK293-NOX4, tetracycline-induced, NOX inhibitor project, primary screen (AID 1160). Conditions: HEK293-NOX4, Amplex Red H2O2 fluorescence, 45 min; higher = more signal, called active from +8 up or from −8 down.
The target in test [10] is NADPH oxidase 5 (Homo sapiens) (UniProt Q96PH1). The test is described as follows: compounds shifting NOX5 Amplex Red fluorescence – cell-based, HEK293-NOX5, NOX inhibitor project, primary screen (AID 1161). Conditions: HEK293-NOX5, ionomycin, 45 min, higher = more signal.
Test [11] is described as follows: compound effects on lung adenocarcinoma cell viability – A549, calcein-AM fluorescence, 48 h, basal, profiling panel (AID 1162). Further: test concentration not given here. Conditions: higher = more signal.
Test [12] can be described thus: compound effects on differentiated 3T3-L1 adipocyte viability – cell-based, 3T3-L1 adipocytes, calcein-AM fluorescence, 48 h, basal, profiling panel (AID 1163). Further: test concentration not given here. As to conditions: 3T3-L1 adipocytes viability, higher = more signal.
Test [13] in a line: compound effects on hepatocellular carcinoma cell viability – HepG2, calcein-AM fluorescence, 48 h, basal, profiling panel (AID 1164). Further: test concentration not given here. Conditions: higher = more signal.
The nature of test [14]: compound effects on multiple myeloma cell viability – MM1S, calcein-AM fluorescence, 48 h, basal, profiling panel (AID 1165). Further: test concentration not given here. Conditions: higher = more signal.
Test [15] in a line: calcein-AM signal in unstimulated myeloma cells – cell-based, calcein-AM fluorescence, 48 h, PK04 Diversity Set, profiling panel (AID 1166).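 Further: cells grown under basal conditions without added stimulus; test concentration not given here.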 Conditions: RPMI8226 myeloma viability, higher = more signal.
Test [16] can be described thus: JC-1 mitochondrial signal, unstimulated HepG2 cells – cell-based, JC-1 fluorescence, 24 h, 100 nL compound, profiling panel (AID 1167). Further: test concentration not given here. Conditions: HepG2 mitochondrial potential, higher = more signal.
Test [17] is described as follows: JC-1 mitochondrial signal, unstimulated adipocytes – cell-based, JC-1 fluorescence, 3T3-L1 adipocytes, 24 h, 100 nL compound, profiling panel (AID 1168). Further: test concentration not given here. As to conditions: JC-1 mitochondrial fluorescence, higher = more signal, called active from +8 up or from −8 down.
Test [18] in a line: JC-1 mitochondrial signal, unstimulated myeloma cells – cell-based, JC-1 fluorescence, RPMI8226, 24 h, 100 nL compound, profiling panel (AID 1169). Further: test concentration not given here. Conditions: JC-1 mitochondrial potential fluorescence, higher = more signal.
Test [19] can be described thus: JC-1 mitochondrial signal, unstimulated MM1S myeloma – cell-based, JC-1 fluorescence, 24 h, 100 nL compound, profiling panel (AID 1170). Further: test concentration not given here. Conditions: MM1S mitochondrial potential, higher = more signal.
A short description of test [20]: resazurin metabolic signal in A549 cells – cell-based, resazurin fluorescence, 24 h, PK04 Diversity Set, profiling panel (AID 1171). Further: test concentration not given here. As to conditions: A549 viability, higher = more signal, called active from +8 up or from −8 down.

The source made the active and inactive calls.

Sequence of NADPH oxidase 2 (Homo sapiens) (P04839 whole entry, looked up): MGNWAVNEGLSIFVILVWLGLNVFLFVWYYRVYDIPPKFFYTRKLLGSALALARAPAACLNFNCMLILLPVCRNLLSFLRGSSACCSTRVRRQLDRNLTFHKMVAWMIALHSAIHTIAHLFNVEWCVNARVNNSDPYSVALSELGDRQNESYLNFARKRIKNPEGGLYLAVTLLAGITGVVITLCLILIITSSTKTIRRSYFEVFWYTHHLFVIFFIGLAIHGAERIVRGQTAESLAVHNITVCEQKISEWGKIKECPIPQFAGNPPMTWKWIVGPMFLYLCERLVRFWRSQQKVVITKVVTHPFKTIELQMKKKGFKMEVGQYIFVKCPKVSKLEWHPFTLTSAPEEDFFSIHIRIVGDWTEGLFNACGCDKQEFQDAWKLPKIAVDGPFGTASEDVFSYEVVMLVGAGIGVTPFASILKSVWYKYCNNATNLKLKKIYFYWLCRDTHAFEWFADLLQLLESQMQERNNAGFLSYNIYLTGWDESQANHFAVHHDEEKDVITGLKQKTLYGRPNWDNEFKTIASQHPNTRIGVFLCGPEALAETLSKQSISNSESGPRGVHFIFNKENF
Sequence of NADPH oxidase 4 (Homo sapiens) (Q9NPH5 whole entry, looked up): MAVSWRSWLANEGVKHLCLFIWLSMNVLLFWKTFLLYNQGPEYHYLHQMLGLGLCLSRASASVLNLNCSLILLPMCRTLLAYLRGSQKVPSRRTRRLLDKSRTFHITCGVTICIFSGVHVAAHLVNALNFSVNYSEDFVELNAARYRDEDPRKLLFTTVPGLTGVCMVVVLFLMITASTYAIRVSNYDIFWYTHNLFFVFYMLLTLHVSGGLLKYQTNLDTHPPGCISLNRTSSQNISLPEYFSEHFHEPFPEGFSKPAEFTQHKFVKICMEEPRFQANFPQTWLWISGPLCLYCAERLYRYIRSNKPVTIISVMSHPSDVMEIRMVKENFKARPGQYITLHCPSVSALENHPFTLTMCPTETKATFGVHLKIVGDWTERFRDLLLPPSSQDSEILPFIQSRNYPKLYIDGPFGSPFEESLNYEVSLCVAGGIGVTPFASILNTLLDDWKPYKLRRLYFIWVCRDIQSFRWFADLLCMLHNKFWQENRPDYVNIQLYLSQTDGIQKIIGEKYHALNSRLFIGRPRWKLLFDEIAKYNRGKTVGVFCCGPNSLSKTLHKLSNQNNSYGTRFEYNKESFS
Sequence of NADPH oxidase 5 (Homo sapiens) (Q96PH1 whole entry, looked up): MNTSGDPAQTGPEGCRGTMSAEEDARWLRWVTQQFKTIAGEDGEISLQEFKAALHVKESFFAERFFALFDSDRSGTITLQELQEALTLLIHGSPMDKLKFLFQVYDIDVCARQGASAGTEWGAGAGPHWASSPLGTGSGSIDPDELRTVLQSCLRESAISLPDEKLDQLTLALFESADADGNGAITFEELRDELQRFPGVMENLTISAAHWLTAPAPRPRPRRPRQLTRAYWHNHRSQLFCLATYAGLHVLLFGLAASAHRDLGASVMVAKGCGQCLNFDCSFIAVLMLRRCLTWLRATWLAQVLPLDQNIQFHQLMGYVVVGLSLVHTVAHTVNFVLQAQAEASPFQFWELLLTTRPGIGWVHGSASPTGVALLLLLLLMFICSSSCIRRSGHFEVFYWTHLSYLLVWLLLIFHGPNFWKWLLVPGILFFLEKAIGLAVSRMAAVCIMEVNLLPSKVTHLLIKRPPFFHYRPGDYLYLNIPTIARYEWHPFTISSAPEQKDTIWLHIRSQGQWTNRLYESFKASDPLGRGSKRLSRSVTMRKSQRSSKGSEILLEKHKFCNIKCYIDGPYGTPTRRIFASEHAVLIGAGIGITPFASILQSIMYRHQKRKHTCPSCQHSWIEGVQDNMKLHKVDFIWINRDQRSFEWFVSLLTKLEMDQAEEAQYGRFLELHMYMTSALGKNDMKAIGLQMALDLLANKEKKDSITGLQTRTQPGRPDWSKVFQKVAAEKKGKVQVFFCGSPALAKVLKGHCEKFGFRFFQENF

Consider `CC(=O)NCCCC[C@@H]1NC(=O)[C@H]2C[C@@H](C(=O)NCCCCCCN(C)C)[C@@H](c3ccc(O)cc3)N2C1=O`, for which the z-score in test [1] was -0.233 (inactive); in [3], 1.32 (inactive); in [4], 0.461 (inactive); in [5] it was 1.92 (inactive); in test [6], 0.0071 (inactive); in test [7], 0.144. Moreover, the z-score was -0.768 (inactive) in test [8]; -1.51 (inactive) in test [9]; -0.479 in test [10]; -0.345 in [11]; 1.03 in [12]; -1.23 in [13]. In addition, the z-score in [14] is -0.327; in [15], -0.551; in test [16], -0.755; in test [17] it was 0.154 (inactive); in [18], 0.669; in test [19], 0.116. For the same molecule, the z-score in [20] is -1.27 (inactive). Also, the composite z-score in [2] was found to be 0.538.

For the molecule `COC(=O)C1=C(C)N(Cc2ccccc2)c2c(C(=O)OC)c(C(=O)OC)c(C(=O)OC)c(=O)n2[C@@H]1c1ccccc1`, the z-score is 0.199 (inactive) in test [1]; 0.294 (inactive) in test [3]; -1.61 (inactive) in [4]; 0.012 (inactive) in test [5]; -1.45 (inactive) in test [6]; 0.715 in test [7]. The z-score in [8] is 1.74 (inactive); in test [9] it was 0.873 (inactive); in test [10] it was -0.0758; in test [11], 0.943; in test [12], 0.338; in [13] it was 0.244. Besides, the z-score in test [14] was 0.24; in test [15], 0.327; in [16] it was 1.12; in test [17] it was 0.633 (inactive); in test [18], -0.281; in test [19], -0.0899. Besides, in [20], the z-score is 0.524 (inactive). This molecule also displayed a composite z-score in [2] of -0.0186.

Consider `C=C(CCCC)C(=O)CC[C@@H](OC(C)=O)c1ccccc1OCCO`, for which the z-score is 0.377 (inactive) in test [1]; 4.13 (inactive) in test [3]; 0.663 (inactive) in test [4]; -0.566 (inactive) in test [5]; 0.7 (inactive) in [6]; -0.0442 in test [7]. For the same molecule, the z-score was 0.356 (inactive) in [8]; -0.852 (inactive) in test [9]; -1.68 in test [10]; 0.509 in test [11]; -0.0795 in [12]; -0.54 in test [13]. In addition, the z-score was -2.62 in test [14]; -1.67 in test [15]; -0.684 in [16]; 1.08 (inactive) in test [17]; -0.76 in test [18]; 0.93 in test [19]. For the same molecule, the z-score in [20] was 0.288 (inactive). This molecule also registered a composite z-score in test [2] of -0.145.

With `COC(=O)[C@@]1(Cc2ccc(OC)cc2)[C@H]2c3cc(C(=O)N(C)C)n(Cc4ccc(C)c(F)c4F)c3C[C@H]2CN1C(=O)c1ccccc1`, the z-score was -1.37 (inactive) in test [1]; 1.76 (inactive) in test [3]; -0.0758 (inactive) in test [4]; 0.571 (inactive) in [5]; 0.788 (inactive) in test [6]; 0.0141 in test [7]. The z-score in test [8] was -0.795 (inactive); in [9] it was -0.522 (inactive); in [10] it was 3.23; in test [11] it was -1.81; in test [12], -0.484; in test [13], -1.15. The z-score in [14] was -1.34; in test [15] it was -1.5; in test [16], 0.00937; in test [17] it was -0.589 (inactive); in [18], 0.817; in [19] it was -1.3. Besides, the z-score in test [20] is 1.41 (inactive). Also, in [2], the composite z-score turned out to be 0.187.

On to `CC(=O)NCCCC[C@@H]1NC(=O)[C@@H]2C[C@H](C(=O)NCCCCCNC(=O)CS)[C@H](c3ccc(O)cc3)N2C1=O`, for which the z-score was 3.01 (inactive) in test [1]; 2.55 (inactive) in test [3]; -0.247 (inactive) in [4]; -2.2 (inactive) in [5]; -1.04 (inactive) in test [6]; 1.68 in test [7]. The z-score in [8] is 0.391 (inactive); in test [9], 0.284 (inactive); in [10], 0.531; in [11], 1.69; in test [12] it was 0.349; in test [13] it was -0.0748. For the same molecule, the z-score in test [14] is 0.372; in test [15] it was 1.33; in [16] it was 1.36; in [17] it was 0.985 (inactive); in test [18] it was -0.418; in test [19], -0.559. In [20], the z-score was 1.46 (inactive). For the same molecule, the composite z-score in [2] is -0.0528.

As to `O=C1O[C@H](c2ccccc2)[C@H](c2ccccc2)N2[C@H]1[C@@H](C(=O)NC[C@H](O)c1ccccc1)[C@]1(C(=O)Nc3ccc(C#CC4(O)CCCCCC4)cc31)[C@H]2c1ccc(OCCO)cc1`, the z-score in [1] is 3.02 (inactive); in test [3] it was 3.64 (inactive); in test [4] it was -0.0068 (inactive); in test [5], 0.226 (inactive); in test [6] it was -1.03 (inactive); in test [7], 2.78. Also, the z-score in [8] was 2.48 (inactive); in test [9], 0.0727 (inactive); in [10], 0.139; in [11], -1.2; in [12], 0.694; in test [13], 0.643. The z-score was -1.29 in [14]; -0.587 in [15]; -1.32 in [16]; 1.78 (inactive) in test [17]; -0.842 in [18]; -0.469 in test [19]. The z-score in [20] is 0.132 (inactive). Also, in [2], the composite z-score came to 0.0811.

In the case of `CO[C@H]1O[C@H](CO)[C@@H](OC(=O)Nc2ccc3c(c2)OCO3)[C@H](OC(=O)Nc2ccccc2)[C@@H]1OC(=O)Nc1ccccc1`, the z-score in test [1] is -1.51 (inactive); in test [3], 7.77 (inactive); in test [4] it was 0.903 (inactive); in [5], -0.33 (inactive); in test [6] it was 0.717 (inactive); in test [7] it was 0.342. Also, the z-score is 1.07 (inactive) in test [8]; -0.393 (inactive) in [9]; -0.675 in [10]; -0.279 in test [11]; -0.0955 in test [12]; -1.27 in test [13]. Further, the z-score in test [14] is -2; in [15], -1.66; in [16] it was -1.17; in test [17], 0.157 (inactive); in test [18], -0.611; in [19], -0.191. Also, the z-score in test [20] is -1.57 (inactive). In test [2], this molecule displayed a composite z-score of 0.121.

For `CC(C)[Si]1(C(C)C)O[C@@H](c2ccccc2)c2cc(C3CC3)nc(-c3ccc(Oc4ccccc4)cc3)c21`, the z-score in [1] was 2.17 (inactive); in test [3], 0.835 (inactive); in [4], -0.0994 (inactive); in test [5] it was 1.08 (inactive); in test [6], -0.812 (inactive); in test [7] it was -0.164. Also, the z-score in [8] was 1.06 (inactive); in test [9], 0.86 (inactive); in test [10], 0.456; in test [11], -0.654; in [12], 1.31; in test [13] it was 0.0626. Moreover, the z-score in test [14] was -0.964; in [15] it was 0.391; in [16], 0.484; in test [17] it was 0.924 (inactive); in test [18], 0.38; in [19], 0.484. In addition, the z-score in test [20] was 1.6 (inactive). Also, the composite z-score in test [2] was -0.0011.
